rTrxR1 inhibitor: blocks rat thioredoxin reductase 1; recombinant rTrxR1, NADPH fluorescence consumption, selenite substrate; O89049; actives 1% (n = 390,000); Potency, µM (series often up to 114 µM), inactives show at the highest dose activity change, negative = inhibition, usual class: inhibitors; note: nearly all actives have a fitted effect of over 65% in size
Target sequence (O89049 whole entry, looked up): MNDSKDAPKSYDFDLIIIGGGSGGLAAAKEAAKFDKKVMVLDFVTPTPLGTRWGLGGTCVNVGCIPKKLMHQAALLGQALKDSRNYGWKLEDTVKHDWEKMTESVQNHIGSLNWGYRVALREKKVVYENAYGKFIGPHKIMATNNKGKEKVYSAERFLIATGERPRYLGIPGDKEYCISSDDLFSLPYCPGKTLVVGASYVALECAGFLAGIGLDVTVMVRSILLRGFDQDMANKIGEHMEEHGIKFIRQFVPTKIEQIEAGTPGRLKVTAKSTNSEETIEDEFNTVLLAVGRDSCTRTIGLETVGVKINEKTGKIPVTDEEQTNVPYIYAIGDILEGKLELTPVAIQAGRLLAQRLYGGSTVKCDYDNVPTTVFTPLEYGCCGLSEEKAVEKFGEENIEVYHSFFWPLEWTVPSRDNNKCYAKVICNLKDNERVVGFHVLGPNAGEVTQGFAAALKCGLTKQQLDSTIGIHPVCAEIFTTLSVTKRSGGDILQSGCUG
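Rat TrxR1 (90 nM in the dispensed reagent) was pre-reduced with 400 uM NADPH for 5 min at room temperature, then incubated with compound for 15 min. After 400 uM selenite was added, NADPH fluorescence (Ex 340/Em 450 nm) was followed for 8 min.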
IDH1 R132H inh: blocks human mutant IDH1 R132H enzyme. AID 602179. Potency, µM (top dose mostly 76.6 µM), for inactives: at the highest dose activity change, negative = inhibition, hits mostly inhibitors. IDH1-R132H enzyme, NADPH consumption, diaphorase/resazurin fluorescence. O75874. actives 0.093% (n = 390,000); note: nearly all actives have a fitted effect of over 65% in size
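IDH1-R132H (0.5 ug/mL dispensed) in pH 7.5 Tris buffer was preincubated 30 min with compound, then given a substrate mix of 0.016 mM NADPH and 2 mM alpha-KG for 80 min at room temperature; remaining NADPH was read by diaphorase/resazurin fluorescence.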
RGS4 inhibitor: inhibitors of human regulator of G protein signaling 4 | Transcreener GDP fluorescence polarization, RGS4-accelerated GTP hydrolysis | Potency, µM (titrated, usually from 114 µM), for inactives: at the top dose activity change, negative = inhibition, hits mostly inhibitors | actives 0.039% (n = 390,000) | P49798 | AID 504845; note: nearly all actives have a fitted effect of over 75% in size
Target sequence (P49798 whole entry, looked up): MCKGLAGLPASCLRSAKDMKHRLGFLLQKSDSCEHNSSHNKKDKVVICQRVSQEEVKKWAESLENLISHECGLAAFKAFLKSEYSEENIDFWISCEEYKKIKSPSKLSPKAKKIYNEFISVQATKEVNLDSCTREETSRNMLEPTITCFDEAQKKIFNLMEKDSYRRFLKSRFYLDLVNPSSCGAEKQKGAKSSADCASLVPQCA
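MLSMR compounds (23 nl, pin-transferred) preincubated 10 min at room temperature with a 500nM (2x) first reagent, then RGS4 at 900nM (2x) plus Transcreener GDP mix added; fluorescence polarization (620/688 nm) read before and after 90 min at 30 °C.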
TrxR1 substrate: rat thioredoxin reductase 1 substrate activity; Potency, µM (series often up to 114 µM), for inactives: at the highest dose activity change, negative = substrate turnover; AID 588456; O89049; actives 0.01% (n = 390,000); purified TrxR1 substrate turnover, NADPH consumption readout; note: nearly all actives have a fitted effect of over 50% in size
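Rat TrxR1, dispensed at 90 nM, was prereduced with 400 uM NADPH (final) for 5 min at ~22 deg C, then incubated with compound 15 min before 400 uM selenite. A first-read NADPH fluorescence drop versus no-compound background flagged substrates.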
Eya2 inh: Eya2 (human) phosphatase inhibition. recombinant Eya2, OMFP fluorescence dephosphorylation (OMFP is methylfluorescein phosphate). Potency, µM (titrated, usually from 76.9 µM), without a hit: at the highest dose activity, negative = inhibition, usual class: inhibitors. actives 0.006% (n = 330,000). AID 488837
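Eya2 protein (added as 0.2 uM solution) was preincubated with compound for 10 min at ambient temperature in 50 mM HEPES pH 7.5, 50 mM NaCl, 5 uM MgCl2, 0.05% BSA, 1 mM DTT. OMFP (added at 50 uM) then reacted 10 min; fluorescence read at 485/525 nm.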
Starred values were filed as active, the others as inactive; i = inactive; ? = inconclusive; . = no result given; ! = a repeat was not active; [ ] = dose if it differs, or a comment. In the library only some 1.1% were active in any assay of this set; here they are far more common. Calls come from the whole dose curve; as a rule, active = well fitted curve in the direction sought with a large enough effect; inconclusive = small, poorly fitted or top-dose-only effect, or another doubt; inactive = no such curve, though single readings can be large; an effect the other way counts as inactive or inconclusive. % is set by controls: 0 for no effect and ±100 for the full control effect; potency is the fitted concentration of half-maximal effect.

SMILES	rTrxR1 inhibitor	IDH1 R132H inh	RGS4 inhibitor	TrxR1 substrate	Eya2 inh
CCCCn1c(N)c(N(CCOC)C(=O)c2ccc(N(C)S(=O)(=O)c3ccc(C)cc3)cc2)c(=O)[nH]c1=O	7%[57.1 µM]	0%	26%	4%[57.1 µM]	5%
COC(=O)c1cccc(C#CC(NP(=O)(c2ccccc2)c2ccccc2)c2ccccc2)c1 (stereo unspecified)	?	-10%	11%	-4%	-27%
CC(=O)CCc1oc2ccc(NC(C)=O)cc2c1-c1ccc(C)o1	20µM*	-3%	?	3%	-11%
O=[N+]([O-])c1cccc(C2Nc3cccc4cccc(c34)N2)c1	50µM*	7%	?	-8%	-2%
O=C(CSc1nnc(CNC(=O)c2ccco2)o1)Nc1ccc(Cl)cc1	16%	0%	16%	3%	9%
O=C1NC(=O)/C(=C/c2ccc(-c3ccc(F)cc3O)o2)S1	?	.	21µM*	2%[57.1 µM]	22%
O=C(CC1C(=O)NCCN1Cc1ccccc1)NC1CCCCCC1 (stereo unspecified)	?	1%	8%	-5%	0%
O=C(/C=C\c1ccco1)Nc1cc([N+](=O)[O-])ccc1F	?	6%	-1%	-7%	4%
Cc1ccc(CS(=O)(=O)c2ncc(Cl)c(C(=O)Nc3ccc(OC(F)F)cc3)n2)cc1	28µM*	3%	?	0%	4%
CC(=O)OC1(C(C)=O)CCC2C3CC(C(F)(F)F)C4=CC(=O)CCC4(C)C3CCC21C (stereo unspecified)	16µM*	-4%	-2%	0%	.
O=C(NNC(=O)c1ccccc1[N+](=O)[O-])c1ccco1	38%	5%	18%	13%	-20%
O=c1[nH]c(=O)n([C@@H]2O[C@H](CO)[C@@H](O)[C@H]2O)cc1F	20%	.	i	0%	.
Cc1ccc(-n2c(Cc3ccccc3)nnc2SCc2nc(-c3cccs3)no2)cc1	1%	-8%	0%	-11%	.
O=C1/C(=C/c2ccccn2)COc2ccccc21	22µM*	3%	-19%	-14%[57.1 µM]	-27%
Cc1ccc(-c2nc3ncccn3c2Nc2ccc3c(c2)OCCO3)o1	40µM*	5%	?	1%	17%
CCOC(=O)c1cc(C(C)=O)c(=O)[nH]c1C	8%	-6%	-11%	-1%	7%
CCn1c(C)nc2cc(C(=O)n3cc(C(=O)c4cc(F)ccc4O)cn3)ccc21	.	.	.	.	5%
Cc1ccc(S(=O)(=O)N2CCC(C(=O)OCC(=O)NC(C)c3ccc(F)cc3)CC2)cc1C (stereo unspecified)	14%	-3%	-9%	-8%	-2%
COc1ccc(C(=O)c2no[n+]([O-])c2C(=O)c2ccc(OC)cc2)cc1	0.63µM*	-2%	-10%	-6%	-3%
O=C1C(Cl)=C(NC(=O)c2ccccc2)C(=O)C(Cl)=C1NC(=O)c1ccccc1	0.32µM*	9%	-156%	-17%	-5%
CCN(CC)CCNC(=O)c1cn(CC)c2cc(N3CCN(C(=O)c4ccco4)CC3)c(F)cc2c1=O	13%	2%	6%	46%	-23%
O=C(CCN1CCC(c2ccccc2)C1)c1ccc2c(c1)OCCO2 (stereo unspecified)	0.28µM*	-7%	-54%	3%	-4%
CN(Cc1ccccc1C#N)S(=O)(=O)c1cccs1	16%	11%	-17%	3%	8%
Cc1ccc(S(=O)(=O)CCC(=O)Oc2ccc3c(C)cc(=O)oc3c2)cc1	71µM*	11%	-31%	382%	21%
CCc1ccc(C2c3[nH]c4ccccc4c3CCN2C(=O)c2ccc(=O)n(C)n2)cc1 (stereo unspecified)	18%	7%	-7%	-2%	-12%
SMILES	rTrxR1 inhibitor	IDH1 R132H inh	RGS4 inhibitor	TrxR1 substrate	Eya2 inh
CCCC(=O)N(C)c1ccc(/C=C2\C=Cc3ccccc32)cc1	20µM*	.	.	-7%	.
CS(=O)(=O)c1nc(S(=O)(=O)c2ccc(Cl)cc2)c(N2CCC(C(N)=O)CC2)s1	32µM*	-4%	-29%	-11%	0%
O=C(NCc1ccco1)c1ccccc1NS(=O)(=O)c1cccs1	-34%	-3%	-6%	-2%	2%
CN(C)S(=O)(=O)N(CC(=O)Nc1ccccc1C(F)(F)F)c1ccccc1	.	.	.	.	12%
O=C(NCc1ccc2c(c1)OCO2)c1nc(S(=O)(=O)Cc2ccccc2F)ncc1Cl	21%	-5%	10%	4%	-1%
COC(=O)[C@H](Cc1ccccc1)NC(=O)N1Cc2ccccc2C[C@H]1C(=O)OC	12%	0%	-7%	2%	6%
C#CCOCCOCCOCCNc1nc(N2CCN(C(=O)[C@H](CCCCN)n3cc([C@@H](N)C(C)CC)nn3)CC2)nc(N2CCN(C(=O)[C@H](Cc3cc4ccccc4[nH]3)n3cc([C@@H](N)CC(C)C)nn3)CC2)n1 (stereo partly specified)	25µM*	-1%	?	1%	23%
COc1cccc(C(=O)NC(=S)Nc2cccnc2)c1	?	2%	-12%	-3%	-1%
O=C(c1ccco1)N1CCN(Cc2csc(-c3ccccc3Cl)n2)CC1	71µM*	7%	?	1%	-2%
Nc1nnc(SC2CC(=O)N(c3ccccc3)C2=O)s1 (stereo unspecified)	28µM*	4%	?	-6%	-1%
N#CC1=C(N)C2=CCCC[C@H]2[C@H](c2ccccc2)C1(C#N)C#N	?	23µM*	-17%	-1%	-11%
Cc1ccc(S(=O)(=O)NCCOC(=O)Nc2sc(=S)n(C)c2C)cc1	7.1µM*	-4%	?	3%	10%
Oc1c(Br)cc(Br)cc1/C=N/c1nccs1	35µM*	-1%	?	-6%	4%
COc1ccc2c(c1O)-c1ccccc1CCN(C)C2	-6%	-14%	-13%	-4%	-3%
CCOC(=O)/C(=N\Nc1ccc(Cl)cc1)Sc1nnc(-c2ccc(OC)cc2)n1C	-27%	-3%	?	-12%	-5%
O=C(O)CC1=C(O)C(=O)N(c2ccccc2)C1c1ccccc1 (stereo unspecified)	45µM*	7%	-30%	-8%	-22%
CC(=O)Oc1ccc(N2C(=O)C3C(C2=O)C2(C)C=CC3(C)O2)cc1 (stereo unspecified)	.	.	.	.	3%
C/C(=N\NC(=O)CSc1nc(C)cc(C)n1)c1ccc([N+](=O)[O-])cc1	5%	-5%	6%	-8%	4%
COc1cc(N)c(Cl)cc1C(=O)CCC1CCN(CCNS(C)(=O)=O)CC1	.	.	38µM*!	.	.
COc1cc(OC)cc(C(=O)Nc2cc(NC(=O)c3ccco3)ccc2OC)c1	1%[57.1 µM]	6%	-25%	13%[57.1 µM]	14%
COc1ccc(CCNC(=O)CSc2ccc(-c3ccco3)nn2)cc1OC	?	-6%	-20%	0%	1%
O=C1C=CC(=O)N1c1ccc2c(c1)C(NC(=O)C(F)(F)F)c1ccccc1-2 (stereo unspecified)	1.8µM*	-2%	?	4%	.
CCN(CC)S(=O)(=O)c1ccc(NN=C2CCN(C)CC2)c([N+](=O)[O-])c1	20%[57.1 µM]	11%	0%	8%[57.1 µM]	5%
CN(C)Cc1c(C(=O)N/N=C/c2cccc(OCc3c(F)cccc3Cl)c2)nnn1-c1nonc1N	28%	-2%	-9%	9%	-1%
O=c1cc(-c2ccc(OCc3ccccc3)cc2)oc2cc(OCc3ccccc3)cc(OCc3ccccc3)c12	40µM*	-2%	-36%	4%	-4%
